# High-throughput results as filed in PubChem.
# PDI turbidity = inhibitors of human protein disulfide isomerase; PDI insulin aggregation turbidity, A650, 90 min; inhibition, % at 10 µM; hit rate 0.052% among 350,000;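 active = mean inhibition across replicates of 30% or more, whatever share of single replicates reach that level; inconclusive = mean inhibition below 30% while every single replicate reaches 30%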
# SIRT5 inh = sirtuin-5 (human) deacylase inhibition. Q9NXA8. Purified SirT5, succinyl-peptide AMC, trypsin-coupled fluorescence. inhibition, % at 15 µM. hit rate 1.1% among 330,000. AID 652115; in the data active = inhibition above about 15%; inconclusive = no clear call, values can overlap the other calls
# Rtt109 HAT inh = inhibitors of Candida albicans Rtt109/Vps75 histone acetyltransferase. purified Rtt109/Vps75, ThioGlo CoA-SH fluorescence, 4 h. Q5AAJ8. inhibition, % at 34.9 µM. hit rate 0.16% among 330,000;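 active = inhibition of at least 50% in every replicate; inconclusive = best replicate reaches 50% inhibition but some replicates fall short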
# Target sequence (Q5AAJ8 whole entry, looked up): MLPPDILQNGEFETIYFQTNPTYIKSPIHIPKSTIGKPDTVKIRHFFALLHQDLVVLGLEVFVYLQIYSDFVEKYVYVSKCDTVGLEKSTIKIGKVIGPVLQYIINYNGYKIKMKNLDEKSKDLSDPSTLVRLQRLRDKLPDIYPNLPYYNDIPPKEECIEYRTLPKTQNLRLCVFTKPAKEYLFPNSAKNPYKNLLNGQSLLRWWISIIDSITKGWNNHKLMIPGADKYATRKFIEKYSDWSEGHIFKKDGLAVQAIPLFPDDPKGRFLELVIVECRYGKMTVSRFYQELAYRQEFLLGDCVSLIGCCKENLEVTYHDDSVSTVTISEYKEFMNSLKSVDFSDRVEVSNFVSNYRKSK
# DENV2 CPE = protects cells from dengue virus 2 cytopathic effect | DENV2-infected cells, cytopathic effect rescue, plate reader | CPE inhibition, % at 9.99 µM | hit rate 1.7% among 350,000; in the data active = CPE inhibition above about 20%, passing the limit was not always enough; inconclusive = no clear call, values can overlap the other calls; tested in BHK-21 cells;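 also: 0% = median of neutral control wells and 100% = median of positive control wells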
# ERp5 inh = inhibitors of human ERp5. AID 651711. ERp5 insulin aggregation, absorbance 650 nm, 90 min. hit rate 0.05% among 350,000. inhibition, % at 9.99 µM. Q15084;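 active = mean replicate inhibition above about 25%, with every replicate also reaching it, limit read from the data, passing the limit was not always enough; inconclusive = only one of those two criteria met; inactive = neither criterion met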
# Starred values were filed as active, the others as inactive; ? = inconclusive; . = not tested or not shown; ! = not confirmed by another sample. In the library only some 2.3% were active in any assay of this set; here they are far more common.
SMILES,PDI turbidity,SIRT5 inh,Rtt109 HAT inh,DENV2 CPE,ERp5 inh
Cc1ccc(-c2ccc(CN3C(C)C(=O)N(Cc4cn(Cc5ccco5)nn4)CCS3(=O)=O)cc2)c(C)c1 (configuration not stated),.,27*,.,0,5
CCC(=O)OCC(=O)Nc1cc(C)c(C)cc1[N+](=O)[O-],18,-1,-13,.,-2
O=C(N[C@@H]1CC[C@H](CCNS(=O)(=O)c2ccc(F)cc2)O[C@H]1CO)C1CCOCC1,.,3,.,-7,3
CCCC(=O)Nc1ccc2c(c1)OC[C@H](C)N(CCC(F)(F)F)C[C@H](C)[C@@H](OC)CN(C)C2=O,.,0,.,31*,15
CC(=O)NCCC(=O)Nc1cc(S(=O)(=O)N2CCCCC2)ccc1N1CCN(C)CC1,0,-3,14,31*,-2
C[C@H](CO)N1C[C@H](C)[C@@H](CN(C)S(=O)(=O)c2ccc3ccccc3c2)OCc2cnnn2CCCC1=O,4,21*!,.,-5,1
O=C(Cc1cccc(NC(=O)C2CCN(C(=O)C3CCCC3)CC2)c1)Nc1cccc(C(=O)N2CCCCC2)c1,-15,-2,2,43*,-3
N#Cc1c(SCC(=O)Nc2nccs2)sc2c(O)cc(=O)[nH]c12,2,26*,-1,-2,-1
C[C@@H]1CN([C@@H](C)CO)S(=O)(=O)c2ccc(C#C[C@@H](C)O)cc2O[C@@H]1CN(C)Cc1ccc(-c2ccccc2)cc1,.,24*,.,-2,0
COc1ccc(NS(=O)(=O)c2cc(NC(=O)c3ccccn3)ccc2OC)cc1Br,3,-4,-6,10,-1
N#Cc1cccc(-c2ccc3c(c2)[C@H]2[C@H](CCN2Cc2ccncc2)[C@H](CO)N3)c1,.,1,.,50*,0
CC(=O)N[C@@H]1CC[C@H](CCNC(=O)C2CCCC2)O[C@H]1CO,.,3,.,90*,2
C[C@H](CO)N1C[C@H](C)[C@@H](CN(C)S(=O)(=O)c2ccc(Oc3ccccc3)cc2)OCc2cnnn2CCCC1=O,19,12,.,0,89*!
Cc1nc2scc(C)n2c(=O)c1S(=O)(=O)Nc1ccc(N2CCN(C(=O)C(C)C)CC2)cc1,0,10,30,51*,-1
COCC(=O)N1[C@H](CO)[C@@H](c2ccccc2)C12CN(C(=O)c1ccccc1)C2,.,0,.,-3,2
O=C(C1CC1)N1CC[C@@H]2[C@H]1c1cc(C#Cc3ccc(F)cc3)ccc1N[C@@H]2CO,.,.,.,27*,.
O=C(NC1CC1)c1ccc(S(=O)(=O)NC2CCCCCC2)cc1,-3,.,-5,.,.
CN(C)CC(=O)Nc1ccc2c(c1)[C@@H]1C[C@H](CC(=O)N3CCCCC3)O[C@H](CO)[C@@H]1O2,.,8,.,-2,2
CCOc1cccc(CN2CCC(N3CCC(C(=O)NCC4CCCO4)CC3)CC2)c1 (configuration not stated),2,21*,6,-4,2
CCNC(=O)[C@@H]1[C@@H](CO)[C@@H]2Cn3c(ccc(C4=CCCC4)c3=O)[C@H]1N2Cc1cccnc1,.,5,.,5,-6
CCCC#Cc1ccc([C@@H]2[C@H]3CN(C(=O)NC4CCCC4)CC(=O)N3[C@H]2CO)cc1,.,0,.,22*,3
Cc1ccc(NC(=O)c2nc[nH]c2C(=O)N[C@@H](C)C(=O)OC(C)(C)C)cc1,-4,.,4,98*,2
Cc1noc(C)c1NC(=O)N(C)C[C@H]1Oc2ccc(NS(=O)(=O)c3cn(C)cn3)cc2CC(=O)N([C@H](C)CO)C[C@@H]1C,.,3,.,48*,-7
Cc1ccccc1OCC(=O)Nc1ccc(N2CCOCC2)cc1N1CCOCC1,5,-5,0,3,-3
COC(=O)C1=C(C)N(Cc2ccccc2C(F)(F)F)C(=NCc2ccc(C(F)(F)F)cc2)NC1c1ccc(Cl)cc1 (configuration not stated),.,0,.,25*,0
SMILES,PDI turbidity,SIRT5 inh,Rtt109 HAT inh,DENV2 CPE,ERp5 inh
CSc1ncnc2c1ncn2CCCN[C@H](C)c1cccc2ccccc12,0,-1,.,9,-1
Cn1nc(C(F)(F)F)c(-c2ccc(Br)cc2)c1NC(=O)CSCC(=O)O,-1,-2,3,58*,0
O=C(Nc1ccccc1)N1C[C@@H]2[C@H](c3ccccc31)[C@H](CO)N2Cc1ccccc1Cl,.,1,.,-1,-3
C[C@H]1CN([C@@H](C)CO)C(=O)c2cc(NC(=O)Nc3ccc(F)cc3)ccc2O[C@@H]1CN(C)Cc1ccncc1,.,8,.,1,-1
COc1ccc(C(=O)C2CCCN(S(=O)(=O)C(C)C)C2)c(C)c1 (configuration not stated),0,25*,-3,-5,4
O=C(C1CCCCC1)N1C[C@H]2[C@@H](c3ccccc31)[C@H](CO)N2C(=O)Cc1ccccn1,.,16*,.,5,3
Cc1cccc(C)c1NC(=O)C1=C(O)c2sccc2N(C)S1(=O)=O,-1,21*,-16,1,-2
C[C@@H]1CN([C@H](C)CO)C(=O)Cc2cc(NC(=O)Nc3cccc4ccccc34)ccc2O[C@@H]1CN(C)C(=O)NC1CCCCC1,.,9,.,22*,0
C[C@H]1CN([C@@H](C)CO)C(=O)c2cc(NC(=O)NC3CCCCC3)ccc2O[C@H]1CN(C)Cc1ccncc1,.,-3,.,25*,0
CCNC(=O)Nc1ccc2c(c1)C(=O)N(C)[C@@H]1CC[C@H](CC(=O)NCc3ccccc3F)O[C@H]1CO2,.,0,.,71*,3
CCN(CC)C1CCN(Cc2c(C(=O)N3CCCCCCC3)nc3ccc(Cl)cn23)C1 (configuration not stated),-22,-2,-9,35*,2
O=C1CC(c2ccccc2)Sc2ccccc2N1 (configuration not stated),-4,.,-6,.,.
CC(C)(OC(=O)c1ccc(C#N)cc1)c1cc2ccccc2c(=O)o1,-3,.,-2,37*,1
O=C(NCCN1CCCC1)[C@@H]1[C@@H](CO)[C@@H]2Cn3c(cccc3=O)[C@@H]2N1Cc1ccccn1,.,1,.,9,3
COc1cccc(-c2ccc3c(c2)[C@H]2[C@H](CCN2C(=O)c2ccccc2F)[C@@H](CO)N3C)c1,.,.,.,-5,4
COc1ccc(S(=O)(=O)Nc2ccc3c(c2)C(=O)N([C@H](C)CO)C[C@@H](C)[C@H](CN(C)Cc2ccc4c(c2)OCO4)OCCCC[C@H](C)O3)cc1,.,1,.,-5,-3
CCNC(=O)N(CC)C[C@H]1N[C@@](Cc2ccccc2)(C(=O)OC)[C@H]2C(=O)N(Cc3ccccc3)C(=O)[C@@H]12,0,-1,-2,37*,3
CCCn1cc(SCC(=O)NC2CCCC2)c2ccccc21,6,-2,0,1,2
CN1C(=O)c2cc(NC(=O)c3ccccc3Cl)ccc2OC[C@H]2O[C@H](CC(=O)O)CC[C@@H]21,.,-6,.,-11,1
COCC#Cc1cnc2c(c1)C(=O)N([C@@H](C)CO)C[C@H](C)[C@H](CN(C)C(C)=O)O2,.,12,.,?,6
CCC[C@H]1CC(=O)C=C(c2ccsc2)ON1C(=O)OC(C)(C)C,4,21*,-6,0,-3
